IDE inh: cellular human IDE inhibition. P14735. hit rate 0.41% among 320,000. inhibition, % at 5.59 µM. HEK cells, FAbetaB cleavage, fluorescence polarization;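 active means percent inhibition above the average of all tested compounds plus 3 SD, set per screening campaign, cut at about 16% in these data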;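 further: IDE supplied by intact live HEK cells; FP after avidin binding of uncleaved biotin substrate so inhibition keeps polarization high; 0% = DMSO wells and 100% = 60 µM reference IDE inhibitor Ii1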
SKKanGAS inh: blocks kanamycin growth of S. pyogenes SKKanGAS strain; BacTiter-Glo, 6 h; inhibition, % at 7.5 µM; hit rate 1.3% among 300,000; AID 1662;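 active means mean replicate score, as percent of positive control median, at least 50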;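 further: strain carries kanamycin resistance gene driven by streptokinase promoter and grows in 40 µg/ml kanamycin; loss of luminescence reflects streptokinase promoter inhibition or plain growth inhibition; 0% = median of DMSO wells and 100% = positive control at its reference dose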
Granule exo inh: blocks lytic granule exocytosis. TALL-104 LAMP-1 surface exposure, flow cytometry; cells stimulated with thapsigargin and PMA. inhibition, % at 10 µM. hit rate 0.66% among 360,000. AID 651702;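 active means inhibition above about 55%, limit read from the data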
PP5 inh: PP5 (human) phosphatase inhibition. inhibition, % at 6.7 µM. purified PP5c, OMFP substrate fluorescence. hit rate 0.18% among 320,000;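 active means inhibition above the campaign's mean inhibition across all tested compounds plus 3 SD, cut at about 9.5% in these data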;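 further: 0% = DMSO only and 100% = 100 µM cantharidin control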
IDE cell activ: IDE (human) activation, cell-based. P14735. HEK cells, FAbeta-B cleavage, fluorescence polarization; 0% vehicle, 100% cell-free pure enzyme wells. activation, % at 5.96 µM. hit rate 0.073% among 340,000;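 active means activation above the mean of all tested compounds plus 3 SD, set per screening campaign, cut at about 17% in these data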
PP1 counter: blocks human PP1-alpha phosphatase, a PP5 counter-screen. purified PP1alpha, OMFP fluorescence. hit rate 0.9% among 320,000. inhibition, % at 6.7 µM. P62136;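 active means inhibition above the mean inhibition of all tested compounds plus 3 SD, computed separately for each screening campaign, cut at about 15% in these data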
PP1 inh confirm: confirmation of human PP1 phosphatase inhibitors. shares compounds with PP1 counter. purified PP1alpha, OMFP substrate fluorescence. inhibition, % at 6.7 µM. hit rate 52% among 1,900;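 active means mean PP1 inhibition above a set limit taken from the earlier primary screen, cut at about 15% in these data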
PP5 counter: inhibits human PP5 phosphatase in PP1 counter-screen; shares compounds with PP1 counter; purified PP5c, OMFP fluorescence; inhibition, % at 6.7 µM; hit rate 4% among 1,900;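 active means mean PP5 inhibition over triplicate wells above about 9.5% taken from the earlier PP1 screen, limit read from the data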
Numbers without * were called inactive; / = no result given. Sampled rows, rich in hits. Any-hit rate of the full collection: about 2.8%.

SMILES	IDE inh	SKKanGAS inh	Granule exo inh	PP5 inh	IDE cell activ	PP1 counter	PP1 inh confirm	PP5 counter
COc1ccc(N2CCN(C(=O)c3ccc4c(c3)NC(=O)C(CSCc3ccccc3F)N4)CC2)cc1 (stereo not given)	/	/	12.8	/	/	/	/	/
COc1cnc(-c2ccccn2)nc1Sc1c(Cl)cccc1Cl	-1.5	-9.1	-1.8	4.7	2.4	49.6*	40.6*	0.8
c1ccc(-c2cc(-c3nnc4n3N=C(c3ccc5ccccc5c3)CS4)[nH]n2)cc1	1.8	35.1	-0.9	4.5	4.1	30.5*	22.5*	-2.3
CC1Nc2ncnc(N3CCc4ccccc4C3)c2N(Cc2ccc(Br)cc2)C1=O (stereo not given)	6.1	18.4	7.8	4.0	-8.0	22.9*	19.1*	0.2
O=C1CCC(=O)N1c1nc2n(n1)C(c1ccccc1)C=C(c1ccc(Br)cc1)N2 (stereo not given)	6.1	12.7	1.7	4.0	-8.6	1.9	/	/
COCCN(C(=O)COC(=O)c1cc2c(s1)CCC2)c1c(N)n(Cc2ccccc2)c(=O)[nH]c1=O	0.3	-11.7	7.2	-2.0	5.0	17.9*	4.8	-4.6
NS(=O)(=O)c1ccc(N/N=C/c2cn(-c3ccccc3)nc2-c2cccs2)c([N+](=O)[O-])c1	-2.3	13.0	8.1	0.9	5.0	26.3*	26.2*	0.4
COc1ccc(C(=O)N/C(=C/c2cccnc2)C(=O)N2CCN(C)CC2)cc1OC	2.0	-2.9	-3.5	-1.5	8.2	-3.7	/	/
O=C(C1CCN(S(=O)(=O)c2ccc(-n3cnnn3)cc2)CC1)N1CCCCC1	-1.4	-3.0	2.4	-1.2	-1.9	-1.4	/	/
CC(C)Cn1c(N)c(C(=O)COC(=O)/C=C/c2ccccc2)c(=O)n(C)c1=O	3.2	-2.0	-5.4	3.5	-1.1	37.4*	0.1	-1.4
O=C(/C=C/c1ccc(OCCCF)cc1)Nc1ccnc(-c2cccnc2)n1	1.1	-1.0	3.7	-1.5	1.1	22.0*	22.3*	-4.4
CC(C)NC(=O)C1C(c2ccc(C(F)(F)F)cc2)=Nc2ccccc2N1C(=O)c1cccc(C(F)(F)F)c1 (stereo not given)	/	/	-8.3	/	/	/	/	/
CCCn1c(SCC(=O)Nc2nnc(CC)s2)nnc1-c1ccncc1	3.1	-6.3	1.3	0.3	2.6	-3.6	/	/
CN1CCN(c2nc3c(c(=O)[nH]c(=O)n3C)n2Cc2ccccc2)CC1	-5.3	/	4.7	0.3	-3.3	2.8	/	/
O=C(Nc1nc(-c2ccccc2)cs1)c1ccccc1NS(=O)(=O)c1ccc(F)cc1	0.2	85.1*	3.2	9.2	4.1	21.0*	21.4*	12.7*
Cc1ccc(C(=O)CC2(O)C(=O)N(C)c3ccccc32)s1 (stereo not given)	-0.1	-13.0	0.5	-0.1	3.1	1.5	/	/
COc1ccc(C(=O)Nc2cc(C(=O)c3ccccc3)c(C)oc2=O)cc1	-1.7	-2.9	45.0	1.9	-4.6	1.0	/	/
CCCCCCCC/C=C\CCCCCCCC(=O)NCCc1ccc(O)c(O)c1	-2.5	/	5.5	14.6*	17.4*	16.4*	8.1	2.4
CCCCCCOc1ccc(/C(C)=N/NC2=NCCN2)cc1	2.6	3.8	58.8*	2.9	-1.6	20.5*	-0.5	-3.0
Cc1ccc(Oc2nnc(-c3ccc(C)cc3)c3ccccc23)cc1	9.7	26.8	-0.1	2.3	1.3	40.7*	-7.8	-8.4
O=C(c1ccc2c(c1)OCCO2)C1CCN(C(=O)Nc2ccccc2F)CC1	7.1	-16.1	11.2	3.1	4.4	0.7	/	/
COc1cccc(/C=N/Nc2nc(Nc3ccccc3)nc(-n3nc(C)cc3C)n2)c1O	-6.0	98.2*	51.0	11.5*	10.9	35.5*	36.1*	3.4
CCOC(=O)c1cnc2c(C)c(-c3ccccc3)[nH]n2c1=O	3.1	2.6	0.3	0.0	6.0	48.5*	33.9*	-2.4
COc1cc(C2C(C(=O)c3ccc(C)o3)=C(O)C(=O)N2c2cc(C)on2)cc(OC)c1OC (stereo not given)	2.6	1.1	1.9	-0.7	0.8	3.4	/	/
C#CCOCCOCCOCCNc1nc(N2CCN(C(=O)CCCCCCCCCCNC(=O)[C@@H](CCSC)n3cc(CCO)nn3)CC2)nc(N2CCN(C(=O)CCCCCCCCCCNC(=O)[C@H]([C@@H](C)CC)n3cc(CCCCN=C(N)N)nn3)CC2)n1	5.3	/	-3.2	3.1	45.6*	55.3*	49.3*	0.5
SMILES	IDE inh	SKKanGAS inh	Granule exo inh	PP5 inh	IDE cell activ	PP1 counter	PP1 inh confirm	PP5 counter
CN(C)CCNc1nc2sc3c(c2c(=O)n1-c1ccccc1)CCCCC3	4.1	5.2	17.2	0.6	6.2	-4.2	/	/
CCCn1c(=O)c(C(=O)Nc2ccccc2C)c(O)c2ccccc21	-7.5	-5.6	3.8	0.0	6.2	-4.0	/	/
CC1CCCCN1S(=O)(=O)c1ccc(C(=O)Nc2nnc(C3CC3)o2)cc1 (stereo not given)	2.0	17.6	0.8	1.6	1.0	19.9*	12.5	-2.2
CC(C)(C)c1ccc(NC(=O)COc2ccc(-n3ccnc3)cc2)cc1	3.2	-11.8	3.7	2.3	6.2	18.4*	3.8	-0.8
CC(=O)Nc1cccc(C(=O)OCC(=O)N(c2ccccc2)C2CCS(=O)(=O)C2)c1 (stereo not given)	/	/	3.1	/	6.6	/	/	/
O=S1(=O)N[C@@H](Cc2ccccc2)COc2cc(N3CCC[C@@H]3CO)ccc21	/	/	-6.2	/	/	/	/	/
Cc1ccc(NC(=O)Nc2cc(C(F)(F)F)c[nH]c2=O)cc1	-1.9	1.2	2.5	4.5	5.2	2.5	/	/
CCC(=O)Nc1nnc(/C=C/c2ccc(OC)cc2)s1	-2.2	35.5	13.6	2.8	-1.5	22.5*	4.1	-0.7
Cc1cc(Br)ccc1NC(=O)C1C2CCC(O2)C1C(=O)O (stereo not given)	0.4	0.7	-4.6	62.6*	2.3	54.8*	9.3	16.3*
Cc1nc(SC(C)C(=O)Nc2cccc(C(F)(F)F)c2)c2c(C)c(C(=O)O)sc2n1 (stereo not given)	-2.0	10.4	4.0	-1.2	9.0	45.0*	15.2*	-5.0
O=C(N/N=C/c1ccsc1)c1c[nH]c2ccccc12	-2.9	-4.0	-2.2	0.3	0.4	38.1*	-2.0	-0.4
O=C(Nc1nc(-c2ccc(-c3ccccc3)cc2)cs1)C1=COCCO1	8.3	-2.3	8.0	0.8	0.3	20.8*	34.1*	-3.5
COC(=O)[C@]12CCCCC=C1N(Cc1ccc(Cl)cc1Cl)C(=O)[C@H](CC(=O)N1CCOCC1)C2	/	/	-5.3	/	/	/	/	/
CCN(CC)S(=O)(=O)c1ccc(C(=O)Nc2nnc(COC)o2)cc1	4.2	4.2	0.1	2.8	2.2	4.6	/	/
O=C(c1ccco1)N1CCN(c2c(-c3ccccc3)c3cc(Cl)ccc3[nH]c2=O)CC1	1.7	11.3	-4.6	1.9	3.4	5.5	/	/
